# Results published in PubChem BioAssay (NCATS).
# Values joined by “and” are separate entries in the source; they are usually repeats but may differ in a detail not shown here. Equal values may be shown once. Records with an inconclusive call do not appear. Where a call stands in place of a potency, no number is given. A structure can be active in one record and inactive in another. Active and inactive are the calls of the source. Unless noted, the call rests on the fitted dose curve.
# Columns and labels:
# [1] = target: Ubiquitin carboxyl-terminal hydrolase 1 (Homo sapiens) (UniProt O94782); assay: Inhibitors of USP1/UAF1: Pilot qHTS (AID 504865; active means well fitted inhibition curve with a large enough effect;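 further: rhodamine fluorescence freed from ubiquitin-rhodamine substrate followed over time; top concentration of the series differs between compounds; nearly all actives have a fitted effect of over 35% in size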)
# In short: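 USP1/UAF1 complex (1nM) preincubated with compound 15 min at room temperature, then Ub-Rho substrate (150nM final) added. Fluorescence read kinetically at 480/540 nm, 6 reads every 60 seconds. Buffer: 50mM HEPES pH 7.8, 0.5mM EDTA, 0.1 mg/ml BSA, 1mM TCEP, 0.01% Tween-20.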
# [2] = target: Estrogen receptor (Homo sapiens) (UniProt P03372); assay: qHTS assay for small molecule antagonists of estrogen receptor alpha signaling (AID 588513; active means well fitted curve in the direction sought with a large enough effect in the signal ratio, with a control signal flat, not every such curve was filed as active; the % refers to the signal ratio; further: potency means the concentration at half of the fitted maximal effect)
# In short: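 ER-alpha-UAS-bla GripTite HEK 293 cells in medium with 2% charcoal/dextran-treated FBS were preincubated 4 h at 37 C, dosed with compound (1:2 titration), stimulated with 0.5nM 17-beta-estradiol for 18 h, then read by CCF4 beta-lactamase fluorescence.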
# [3] = target: Estrogen receptor (Homo sapiens) (UniProt P03372); assay: qHTS assay for small molecule agonists of estrogen receptor alpha signaling (AID 588514); further: nearly all actives have a fitted effect of over 70% in size; further: potency means the concentration at half of the fitted maximal effect
# In short: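 ER-alpha-UAS-bla GripTite HEK293 cells, 5000/well in 2% charcoal/dextran-stripped FBS medium, treated with compound titrations 18 h at 37 C. CCF4 beta-lactamase read by fluorescence after 2 h RT; normalised to 20 nM 17-beta-estradiol (100%) and DMSO (0%), Hill fit for EC50 and efficacy.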
# [4] = target: Bile acid receptor (Homo sapiens) (UniProt Q96RI1); assay: qHTS assay for small molecule antagonists of farnesoid X receptor signaling (AID 588526)
# In short: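 Antagonist mode: titrated compounds tested against chenodeoxycholic acid stimulation (normalized to 50 uM CDCA and DMSO) in GeneBLAzer HEK293T cells for 16 h. Beta-lactamase read by CCF4 fluorescence; IC50 from Hill fits.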
# [5] = target: Androgen receptor (Homo sapiens) (UniProt P10275); assay: qHTS assay for small molecule agonists of androgen receptor signaling (AID 588515; active means well fitted curve in the direction sought with a large enough effect in the signal ratio, with a control signal flat; the % refers to the signal ratio); conditions: AR-UAS-bla HEK293, beta-lactamase ratio, agonist 16 h; stronger effect = higher value
# In short: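 EC50 and efficacy came from Hill fits of titrations (up to 92 uM) normalized to 30 nM R1881 as 100% and DMSO as 0%. Compound exposure was 16 h at 37 C on AR-UAS-bla HEK293 cells, with a 405/460/530 nm CCF4 fluorescence read.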
# [6] = target: Androgen receptor (Homo sapiens) (UniProt P10275); assay: qHTS assay for small molecule antagonists of androgen receptor signaling (AID 588516; active means well fitted curve in the direction sought with a large enough effect in the signal ratio, with a control signal flat, not every such curve was filed as active; the % refers to the signal ratio)
# In short: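 AR-UAS-bla-GripTite HEK 293 cells (2000/well, 5 h at 37 C) received compound titrations, then R1881 at 10 nM final; after 16 h at 37 C, CCF4 dye 2 h RT, beta-lactamase fluorescence read; IC50 from Hill fits.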
# Chain of Bile acid receptor (Homo sapiens) (Q96RI1 whole entry, looked up): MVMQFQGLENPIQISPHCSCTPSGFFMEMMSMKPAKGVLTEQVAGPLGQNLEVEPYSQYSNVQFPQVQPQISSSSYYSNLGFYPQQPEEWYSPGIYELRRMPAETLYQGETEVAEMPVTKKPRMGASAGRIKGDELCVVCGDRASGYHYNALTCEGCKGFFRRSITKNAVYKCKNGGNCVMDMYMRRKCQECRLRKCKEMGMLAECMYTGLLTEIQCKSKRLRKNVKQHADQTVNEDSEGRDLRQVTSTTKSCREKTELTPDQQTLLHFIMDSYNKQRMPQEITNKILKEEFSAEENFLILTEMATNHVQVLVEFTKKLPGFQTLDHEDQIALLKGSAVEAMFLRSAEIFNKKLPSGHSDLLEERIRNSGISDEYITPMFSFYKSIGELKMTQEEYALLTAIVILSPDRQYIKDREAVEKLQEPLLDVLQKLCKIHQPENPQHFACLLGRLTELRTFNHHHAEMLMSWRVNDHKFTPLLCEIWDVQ
# Chain of Androgen receptor (Homo sapiens) (P10275 whole entry, looked up): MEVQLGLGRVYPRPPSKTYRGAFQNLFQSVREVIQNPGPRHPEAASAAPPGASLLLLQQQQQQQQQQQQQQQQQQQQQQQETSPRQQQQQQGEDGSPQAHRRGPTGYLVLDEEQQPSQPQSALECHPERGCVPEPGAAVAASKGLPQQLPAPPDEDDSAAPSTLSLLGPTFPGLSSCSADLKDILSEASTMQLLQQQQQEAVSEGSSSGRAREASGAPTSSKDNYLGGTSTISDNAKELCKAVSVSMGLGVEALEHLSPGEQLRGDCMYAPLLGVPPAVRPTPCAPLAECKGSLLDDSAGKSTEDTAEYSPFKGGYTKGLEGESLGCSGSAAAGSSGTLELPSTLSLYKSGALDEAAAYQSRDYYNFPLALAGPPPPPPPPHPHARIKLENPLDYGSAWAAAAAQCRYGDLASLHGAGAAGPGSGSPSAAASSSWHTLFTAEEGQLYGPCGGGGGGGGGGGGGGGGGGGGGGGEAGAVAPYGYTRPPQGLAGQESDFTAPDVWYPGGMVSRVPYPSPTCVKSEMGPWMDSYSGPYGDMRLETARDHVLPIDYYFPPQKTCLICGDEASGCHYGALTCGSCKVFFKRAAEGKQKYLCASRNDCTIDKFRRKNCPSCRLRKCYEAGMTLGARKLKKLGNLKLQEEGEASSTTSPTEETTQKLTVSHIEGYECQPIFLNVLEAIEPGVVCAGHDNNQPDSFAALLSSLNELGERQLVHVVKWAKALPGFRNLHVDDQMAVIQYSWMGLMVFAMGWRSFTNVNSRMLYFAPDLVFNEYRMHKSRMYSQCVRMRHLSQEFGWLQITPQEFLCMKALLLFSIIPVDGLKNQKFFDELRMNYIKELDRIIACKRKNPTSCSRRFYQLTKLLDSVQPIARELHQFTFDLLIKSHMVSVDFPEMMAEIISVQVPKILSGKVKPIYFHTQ
# Chain of Estrogen receptor (Homo sapiens) (P03372 whole entry, looked up): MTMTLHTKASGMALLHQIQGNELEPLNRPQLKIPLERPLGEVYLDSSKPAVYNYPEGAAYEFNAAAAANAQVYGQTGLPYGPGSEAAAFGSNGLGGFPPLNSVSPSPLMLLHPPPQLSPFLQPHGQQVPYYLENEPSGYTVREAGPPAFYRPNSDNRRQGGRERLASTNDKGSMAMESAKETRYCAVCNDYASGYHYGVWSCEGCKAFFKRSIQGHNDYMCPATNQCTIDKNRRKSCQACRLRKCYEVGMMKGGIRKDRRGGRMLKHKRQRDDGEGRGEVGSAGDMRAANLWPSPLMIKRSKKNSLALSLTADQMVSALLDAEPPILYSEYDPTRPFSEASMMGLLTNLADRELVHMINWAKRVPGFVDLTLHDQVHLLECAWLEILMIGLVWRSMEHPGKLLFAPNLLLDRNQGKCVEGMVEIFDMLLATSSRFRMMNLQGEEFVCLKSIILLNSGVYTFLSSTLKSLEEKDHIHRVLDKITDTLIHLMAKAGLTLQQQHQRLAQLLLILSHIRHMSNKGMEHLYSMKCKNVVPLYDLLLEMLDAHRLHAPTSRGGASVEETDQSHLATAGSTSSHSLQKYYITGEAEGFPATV
# Chain of Ubiquitin carboxyl-terminal hydrolase 1 (Homo sapiens) (O94782 whole entry, looked up): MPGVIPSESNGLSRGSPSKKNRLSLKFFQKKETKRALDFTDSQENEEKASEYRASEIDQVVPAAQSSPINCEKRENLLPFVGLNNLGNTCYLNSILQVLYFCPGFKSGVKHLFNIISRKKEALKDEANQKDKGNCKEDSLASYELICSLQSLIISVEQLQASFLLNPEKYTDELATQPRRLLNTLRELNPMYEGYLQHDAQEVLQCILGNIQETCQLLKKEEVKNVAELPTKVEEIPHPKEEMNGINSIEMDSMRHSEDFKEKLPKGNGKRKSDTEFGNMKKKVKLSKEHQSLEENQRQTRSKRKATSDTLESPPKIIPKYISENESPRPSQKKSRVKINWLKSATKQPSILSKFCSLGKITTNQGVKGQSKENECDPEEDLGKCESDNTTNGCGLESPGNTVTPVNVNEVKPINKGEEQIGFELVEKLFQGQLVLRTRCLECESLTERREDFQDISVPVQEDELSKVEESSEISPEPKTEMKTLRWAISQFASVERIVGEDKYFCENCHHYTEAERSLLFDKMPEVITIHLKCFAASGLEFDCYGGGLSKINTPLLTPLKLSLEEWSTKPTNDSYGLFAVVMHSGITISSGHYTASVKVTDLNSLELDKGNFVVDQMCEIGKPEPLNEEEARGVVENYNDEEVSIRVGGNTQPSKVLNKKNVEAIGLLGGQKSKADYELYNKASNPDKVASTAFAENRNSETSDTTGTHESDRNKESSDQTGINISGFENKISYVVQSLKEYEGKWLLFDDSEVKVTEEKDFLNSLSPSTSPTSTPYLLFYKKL
smiles,measurement,setting,value
CCCCC(CC)COS(=O)(=O)O (configuration not stated),Potency,[1],inactive
same,Potency,[2],inactive
same,Potency,[3],inactive
same,outcome,[4],inactive
C=C1C(CCl)(CCl)C2(Cl)C(Cl)C(Cl)C1(Cl)C2(Cl)Cl (configuration not stated),activation,[5],-14.5% (inactive)
C[C@H](CCC(=O)O)[C@H]1CC[C@H]2[C@@H]3[C@H](O)C[C@@H]4C[C@H](O)CC[C@]4(C)[C@H]3C[C@H](O)[C@]12C,Potency,[2],inactive
same,Potency,[3],inactive
OC[C@H]1O[C@@](CO)(O[C@H]2O[C@H](CO)[C@@H](O)[C@H](O)[C@H]2O)[C@@H](O)[C@@H]1O,Potency,[1],inactive
same,Potency,[3],inactive
CCCCCCCCCCCCCCCCCC(=O)OC[C@@H](O)[C@H]1OC[C@H](O)[C@H]1O,Potency,[1],inactive
same,activation,[5],14.2% (inactive)
same,outcome,[6],inactive
same,outcome,[4],inactive
Cc1ccc(S(=O)(=O)O)cc1C,Potency,[1],inactive
same,Potency,[2],inactive
same,Potency,[3],inactive
[O-][N+](=Nc1ccccc1)c1ccccc1,Potency,[1],inactive
same,Potency,[2],inactive
same,Potency,[3],inactive
CC(C)(C)CC(C)(C)c1ccc(OCCO)cc1,Potency,[1],inactive
same,Potency,[2],inactive
same,Potency,[3],inactive
same,activation,[5],-21% (inactive)
c1ccc2ccccc2c1,Potency,[1],inactive
same,Potency,[2],inactive
same,Potency,[3],inactive
same,outcome,[4],inactive
Oc1cccc(O)c1O,Potency,[1],inactive
same,Potency,[2],inactive
same,Potency,[3],8.91 µM (active)
OB(O)O,Potency,[1],inactive
same,Potency,[2],inactive
same,outcome,[4],inactive
COC(=O)c1ccccc1O,Potency,[1],inactive
same,Potency,[2],inactive
same,Potency,[3],inactive
CC[C@H]1OC(=O)[C@H](C)[C@@H](O[C@H]2C[C@@](C)(OC)[C@@H](O)[C@H](C)O2)[C@H](C)[C@@H](O[C@@H]2O[C@H](C)C[C@H](N(C)C)[C@H]2O)[C@](C)(O)C[C@@H](C)CN(C)[C@H](C)[C@@H](O)[C@]1(C)O,Potency,[1],inactive
same,Potency,[2],inactive
same,Potency,[3],inactive
CC/C=C\C/C=C\C/C=C\CCCCCCCC(=O)O,Potency,[2],inactive
same,Potency,[3],inactive
same,outcome,[4],inactive
CC1=CCC2CC1C2(C)C (configuration not stated),Potency,[1],inactive
same,Potency,[2],inactive
same,Potency,[3],inactive
Cc1ncc[nH]1,Potency,[1],inactive
same,outcome,[4],inactive
Cc1ccc(S(=O)(=O)NCl)cc1,Potency,[2],inactive
same,Potency,[3],inactive
C[Si](C)(C)O[Si](C)(C)C,Potency,[1],inactive
same,outcome,[4],inactive
OCc1ccccc1,Potency,[1],inactive
same,Potency,[2],inactive
same,Potency,[3],inactive
same,activation,[5],-14.4% (inactive)
same,outcome,[6],inactive
C[C@H](CCC(=O)O)[C@H]1CC[C@H]2[C@@H]3CC[C@@H]4C[C@H](O)CC[C@]4(C)[C@H]3C[C@H](O)[C@]12C,Potency,[1],inactive
same,Potency,[2],inactive
same,Potency,[3],inactive
same,outcome,[4],inactive
Nc1ncnc2c1ncn2[C@H]1CC[C@@H](CO)O1,Potency,[1],inactive
same,Potency,[2],inactive
same,Potency,[3],inactive
same,outcome,[4],inactive
OCC(O)CO,Potency,[1],inactive
same,Potency,[2],inactive
same,Potency,[3],inactive
same,outcome,[4],inactive
CC(C)[C@@H]1CC[C@@H](C)C[C@H]1O,activation,[5],9.8% (inactive)
same,outcome,[6],inactive
same,outcome,[4],inactive
CO[C@@H]1[C@H](OC(=O)/C=C/C=C/C=C/C=C/C(=O)O)CC[C@]2(CO2)[C@H]1[C@@]1(C)O[C@@H]1CC=C(C)C,Potency,[3],inactive
O=P(O)(O)O,Potency,[1],inactive
same,outcome,[4],inactive
OCCOCCOCCO,Potency,[1],inactive
same,Potency,[2],inactive
same,Potency,[3],inactive
same,outcome,[6],inactive
CN(CCO)CC(O)Cn1cnc2c1c(=O)n(C)c(=O)n2C (configuration not stated) (tested in a mixture with another compound),Potency,[1],inactive
same,outcome,[4],inactive
CC(C)O,Potency,[1],inactive
same,Potency,[2],inactive
same,Potency,[3],inactive
same,outcome,[4],inactive
Nc1ccc(N=Nc2ccccc2)c(N)n1,Potency,[2],inactive and 35.5 µM [inhibitor] (active)
CCCCC,Potency,[1],inactive
same,outcome,[4],inactive
